The results in this text go back to PubChem BioAssay (EPA / NIEHS).

In experiment [1] the target is Cellular tumor antigen p53 (Homo sapiens) (UniProt P04637). The experiment in a line: TOX21_p53_BLA_p3_ratio: Tox21 HCT-116 p53 Agonism Beta-lactamase Assay, Ratio, Phase 3 (AID 2283596). Put shortly:
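HCT116 p53-bla cells (4000/well) given compound in DMSO (217-fold dilution) after 5 h, incubated 16 h at 37C. CCF4-AM substrate 2 h at room temperature; 460/530 nm emission ratio, gain fitted against DMSO.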

Experiment [2] in a line: TOX21_p53_BLA_p4_viability: Viability Assessment in the Tox21 HCT-116 p53 Agonism Beta-lactamase Assay, Phase 4 (AID 2283597).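 Further: hits lower the luminescence signal meaning cytotoxicity.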 In short, it runs like this:
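Luminescent ATP readout (CellTiter-Glo, 30 min, room temperature) in the same wells as the p53 bla ratio. HCT116 cells were treated for 16 h at 37C with DMSO-dissolved compounds.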

The target of experiment [3] is Cellular tumor antigen p53 (Homo sapiens) (UniProt P04637). The experiment in a line: TOX21_p53_BLA_p5_ratio: Tox21 HCT-116 p53 Agonism Beta-lactamase Assay, Ratio, Phase 5 (AID 2283599). Put shortly: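 HCT-116 p53-bla cells (4000/well) plated 5 h, dosed with compound (217-fold DMSO dilution) for 16 h at 37 C; CCF4-AM substrate 2 h at room temperature. Activity is the 460/530 nm emission ratio (405 nm excitation), fitted in gain-of-signal direction versus DMSO.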

Experiment [4] is described as follows: TOX21_p53_BLA_p5_viability: Viability Assessment in the Tox21 HCT-116 p53 Agonism Beta-lactamase Assay, Phase 5 (AID 2283600). Put shortly: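 Seeded cells (4000/well) settle 5 h before compound addition. Plates then incubate 16 h at 37C, receive FRET substrate for 2 h, and finally CellTiter-Glo, with luminescence measured after a 30 min room-temperature incubation.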

The target in experiment [5] is Cellular tumor antigen p53 (Homo sapiens) (UniProt P04637). The experiment in a line: TOX21_p53_BLA_p4_ratio: Tox21 HCT-116 p53 Agonism Beta-lactamase Assay, Ratio, Phase 4 (AID 2283601). In short, it runs like this:
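HCT-116 p53 beta-lactamase reporter cells (4000/well) preincubated 5 h, then compound (217-fold dilution of DMSO stock) for 16 h at 37C. CCF4-AM substrate added 2 h at room temperature; 460/530 nm emission ratio fitted upward versus DMSO.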

The nature of experiment [6]: Tanguay_ZF_120hpf_MORT_legacy: (Legacy) Oregon State University Tanguay Lab 120 Hour Post-fertilization zebrafish Assay for Mortality (AID 2283633). In short, it runs like this:
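Single dechorionated Tropical 5D embryos were held with test chemical (0.64% DMSO final) from 6 to 120 hpf at 28C under foil. Deaths at 24 or 120 hpf were recorded as binary calls, analysed for increase over DMSO controls.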

A short description of experiment [7]: Tanguay_ZF_120hpf_YSE_legacy: (Legacy) Oregon State University Tanguay Lab 120 Hour Post-fertilization zebrafish Assay for Yolk Sac Edema (AID 2283634).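 On AC50: actives raise the incidence of yolk sac edema above the DMSO baseline.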 In short, it runs like this: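 Single dechorionated embryos were held in sealed plates at 28C with test chemical (0.64% DMSO final) from 6 hpf until 120 hpf. Edema of the yolk sac was then recorded as a binary endpoint; non-mortality endpoints were skipped for dead embryos.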

Experiment [8] is described as follows: Tanguay_ZF_120hpf_AXIS_legacy: (Legacy) Oregon State University Tanguay Lab 120 Hour Post-fertilization zebrafish Assay for Body Axis Malformation (AID 2283635).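 On AC50: potency for an increased fraction of larvae scored with body axis malformation.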 In short, it runs like this:
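Each dechorionated embryo was exposed alone from 6 hpf, with DMSO at 0.64% (vol/vol) and trimethyltin chloride 5 uM as positive control. Axis malformation was recorded at 120 hpf unless the embryo had died.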

Experiment [9] can be described thus: Tanguay_ZF_120hpf_EYE_legacy: (Legacy) Oregon State University Tanguay Lab 120 Hour Post-fertilization zebrafish Assay for Eye Malformation (AID 2283636).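 Further: binary presence or absence of eye malformation scored by brightfield in 120 hpf larvae.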 Put shortly:
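Dechorionated Tropical 5D zebrafish embryos, one per well from 6 hpf, static exposure to 120 hpf at 28C, 0.64% DMSO. Eye malformation scored present/absent by brightfield; dead embryos not scored.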

The nature of experiment [10]: Tanguay_ZF_120hpf_SNOU_legacy: (Legacy) Oregon State University Tanguay Lab 120 Hour Post-fertilization zebrafish Assay for Snout Malformation (AID 2283637). In short, it runs like this: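 Dechorionated tropical 5D wild-type zebrafish embryos exposed statically from 6 to 120 hpf at 28C, one per well, in 0.64% DMSO. Snout malformation scored as present/absent by brightfield at 120 hpf; dead embryos not scored.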

The structures appear in SMILES notation. Results filed as inconclusive are left out. The source holds several records for some structures; these can differ, active in one and inactive in another. Active and inactive are the calls of the source. How the source made its calls: active means hit-call score of the fitted dose curve at least 0.9, where 1 is the maximum; inconclusive means response in the unintended direction; inactive means score below 0.9.

Cellular tumor antigen p53 (Homo sapiens), sequence (P04637 whole entry, looked up): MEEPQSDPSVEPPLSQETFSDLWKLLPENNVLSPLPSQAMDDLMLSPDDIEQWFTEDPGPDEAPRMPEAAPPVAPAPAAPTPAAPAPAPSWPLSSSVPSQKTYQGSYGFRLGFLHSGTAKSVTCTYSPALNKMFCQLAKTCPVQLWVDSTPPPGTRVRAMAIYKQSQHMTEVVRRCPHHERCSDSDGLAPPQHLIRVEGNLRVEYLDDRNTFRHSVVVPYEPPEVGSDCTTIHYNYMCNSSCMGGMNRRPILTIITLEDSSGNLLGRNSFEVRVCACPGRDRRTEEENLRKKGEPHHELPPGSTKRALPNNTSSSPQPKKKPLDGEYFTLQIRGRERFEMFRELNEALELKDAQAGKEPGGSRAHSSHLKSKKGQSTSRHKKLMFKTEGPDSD

For the compound `CSc1nnc(C(C)(C)C)c(=O)n1N`, the outcome in experiment [1], in experiment [2], in experiment [3], in experiment [4], in experiment [5] and in [6] was inactive. In addition, the compound was called inactive in [7], in experiment [8], in experiment [9] and in [10].

For orientation: AC50 means the midpoint of the concentration-response curve, whichever way the signal moves. For `CCCCSP(=O)(SCCCC)SCCCC`, the outcome in experiment [1], in experiment [2], in experiment [3], in experiment [4], in experiment [5] and in [8] was inactive. The compound was called inactive in [9] and in [10]. The AC50 in [7] was 7.24 µM (active).

For the compound `CC(=NC#N)N(C)Cc1ccc(Cl)nc1`, the outcome in experiment [1], in experiment [2], in experiment [3], in experiment [4], in experiment [5] and in experiment [7] was inactive. Moreover, the result in [8], in experiment [9] and in [10] was inactive.

Regarding `CON=C(C(=O)OC)c1ccccc1CON=C(C)c1cccc(C(F)(F)F)c1`, the AC50 in experiment [1] is 3.12 µM (active); in experiment [3], 2.24 µM (active); in [5] it was 1.65 µM (active); in experiment [7] it was 7.29 µM (active); in experiment [9], 5.22 µM (active); in experiment [10] it was 4.07 µM (active). For the same compound, the compound was classed as inactive in experiment [2], in experiment [4], in experiment [6] and in experiment [8].

Consider `CC(C)=CC1C(C(=O)OCN2C(=O)C3=C(CCCC3)C2=O)C1(C)C` (stereo not given), for which the outcome in experiment [1], in experiment [2], in experiment [3], in [4], in experiment [5] and in experiment [7] was inactive. Further, the result in experiment [8], in experiment [9] and in experiment [10] was inactive. Moreover, the AC50 in experiment [2] is 46.1 µM (active).

Take `Nc1nc(N)nc(NC2CC2)n1`: the outcome in [1], in [2], in experiment [3], in [4], in experiment [5] and in experiment [7] was inactive. Moreover, the compound was called inactive in experiment [8], in [9] and in [10].

As to `CCOP(=O)(NC(C)C)Oc1ccc(SC)c(C)c1` (stereo not given), the outcome in [1], in [2], in [3], in [4], in experiment [5] and in experiment [6] was inactive. Moreover, the AC50 in experiment [7] is 24.8 µM (active); in experiment [8], 22.1 µM (active); in experiment [9], 14.6 µM (active); in experiment [10], 20.9 µM (active).

As for `CC(Oc1cccc(Cl)c1)C(=O)O` (stereo not given), the result in experiment [1], in [2], in experiment [3], in experiment [4], in [5] and in experiment [7] was inactive. The outcome in experiment [8], in [9] and in experiment [10] was inactive.

`CCOC(=O)CC(SP(=O)(OC)OC)C(=O)OCC` (stereo not given): the outcome in experiment [1], in experiment [2], in experiment [3], in experiment [4], in experiment [5] and in experiment [6] was inactive. The outcome in [7] and in [10] was inactive. In addition, the half-maximal activity concentration (AC50) is 16.5 µM (active) in experiment [8] and 12.1 µM (active) in [9].

For the compound `FC(F)C(F)(F)OCC(Cn1cncn1)c1ccc(Cl)cc1Cl` (stereo not given), the result in [1], in [3], in [4] and in [5] was inactive. The AC50 was 60.5 µM (active) in experiment [2]; 43.2 µM (active) in experiment [7]; 15.7 µM (active) in [8]; 47.5 µM (active) in experiment [9]; 47 µM (active) in experiment [10].

Regarding `CCC(CC)Nc1c([N+](=O)[O-])cc(C)c(C)c1[N+](=O)[O-]`, the outcome in experiment [1], in [2], in experiment [3], in experiment [4], in [5] and in experiment [7] was inactive. Further, the call in experiment [8], in experiment [9] and in experiment [10] was inactive.

Turning to `CN(C)NC(=O)CCC(=O)O`, the result in [1], in [2], in experiment [3], in experiment [4], in [5] and in [7] was inactive. The result in experiment [8], in experiment [9] and in [10] was inactive.

In the case of `CCOP(=S)(OCC)Oc1cc(C)nc(C(C)C)n1`, the concentration at half-maximal activity (AC50) in experiment [1] is 67.9 µM (active); in experiment [3], 41.7 µM (active); in experiment [4], 36.1 µM (active). For the same compound, the result in [1], in experiment [2], in experiment [4], in experiment [5], in [6] and in [7] was inactive. Further, the compound was classed as inactive in [10].

Consider `C[Si](Cn1cncn1)(c1ccc(F)cc1)c1ccc(F)cc1`, for which the outcome in [1], in experiment [2], in [3], in [4], in experiment [5] and in [6] was inactive. In addition, the concentration at half-maximal activity (AC50) is 53 µM (active) in experiment [2]; 55.6 µM (active) in experiment [5]; 40.9 µM (active) in experiment [7]; 10.3 µM (active) in experiment [8]; 46.9 µM (active) in experiment [9]; 12 µM (active) in [10].
